# Compounds with a hit are over-represented: about 1.2% of the library has one in this group of screens.
# bovine MsrA act = activates bovine MsrA enzyme. purified bovine MsrA, absorbance read-out. activation, % at 10.6 µM. 360,000 compounds, 0.3% hits; in the data active = activation above about 7.5%
# NPR2 activator = GC-B (human) receptor activation. activation, % at 10 µM. HEK293-GC-B cells, CNP EC30, cGMP TR-FRET; 0% at EC30 CNP, 100% saturating CNP. 370,000 compounds, 0.11% hits. AID 1920062;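 active = activation at 10 µM reaching about 35% in either raw or pattern-adjusted values, limit read from the data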
# NPR1 activator = GC-A (human) enzyme activation | P16066 | AID 1671463 | HEK293 GC-A cells, cGMP TR-FRET, EC30 ANP; 0% at EC30 ANP, 100% saturating ANP | 370,000 compounds, 0.14% hits | activation, % at 10 µM; in the data active = activation above about 40%
# MsrA inhibitor = inhibits bovine methionine sulfoxide reductase A. purified bovine MsrA, absorbance read-out. inhibition, % at 15.5 µM. 360,000 compounds, 0.75% hits
# MsrA conf = bovine MsrA inhibition, confirmed. inhibition, % at 15.5 µM. purified bovine MsrA, absorbance read-out. AID 651822. shares compounds with MsrA inhibitor. 2,300 compounds, 41% hits;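 note: coupled to thioredoxin reductase with NADPH and selenocystamine and DMSO as substrate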
# A number is an active result; . = inactive; / = not tested or not shown. Cut-off read from the data, not from the text of the source, unless noted: active = inhibition above about 4.5%; inactive = the rest.
SMILES,bovine MsrA act,NPR2 activator,NPR1 activator,MsrA inhibitor,MsrA conf
Cc1ccc(S(=O)(=O)NCCNc2ccc([N+](=O)[O-])cc2C(F)(F)F)cc1,.,.,.,29.3,21.3
CC(C)C1=CC2C3C(=O)N(c4ccccc4)C(=O)C3C1C(=O)C2(C)O (configuration not stated),/,.,.,.,/
CO/N=C/C(C#N)=C/c1ccc(OC)c(OC)c1,.,.,.,5.1,.
Cc1cc2nc(-c3ccncc3)cc(C(F)(F)F)n2n1,.,.,.,.,/
CCOc1cc(/C=C2/NC(=O)N(CC(=O)OC)C2=O)ccc1O,.,.,.,7.4,5.8
O=C(/C=C/c1ccco1)Nc1ccc(-c2nc3ccccc3[nH]2)cc1,.,.,.,.,/
O=C(Cc1ccccc1Cl)NCCN1C(=O)C2C3C=CC(C3)C2C1=O (configuration not stated),/,.,.,/,/
Cc1c(C(=O)N/N=C/c2cccs2)nc2ccccn12,.,.,.,6.6,6.4
Cn1c(=O)n(C)c2cc(/C=C3/SC(=O)N(CC(=O)N4CCOCC4)C3=O)ccc21,.,.,.,4.8,.
Cc1ccccc1/C=N/n1c(C2CCCCC2)n[nH]c1=S,.,.,.,13.9,12.3
CC(=O)NCc1ccc(OCCCN2CCC(C(O)(c3ccccc3)c3ccccc3)CC2)cc1,/,.,.,.,/
CCNC(=S)N/N=C/c1cccs1,.,.,.,5.5,.
COc1ccc(C(=O)N/N=C/c2sc(=O)n(Cc3cccc(C(=O)O)c3)c2Cl)cc1,.,.,.,9.0,5.6
C/C(CCC(C)C)=N\Nc1ccc(S(N)(=O)=O)cc1[N+](=O)[O-],.,.,.,10.3,7.8
Cc1ccc(S(=O)(=O)N/N=C/c2ccccc2F)cc1[N+](=O)[O-],.,.,.,.,/
COc1cccc(C2=CC(c3cccs3)n3nnnc3N2)c1 (configuration not stated),.,.,.,13.8,.
Cc1cc(/C=C(/C#N)c2cccc(F)c2)c(C)n1-c1cccnc1,.,.,.,25.9,27.2
Cc1ccc(/C=C(\C#N)C(=O)NCc2ccco2)o1,.,.,.,.,/
CC1CCN(c2c3c(nc4ncnn24)CCCC3)CC1,/,.,.,/,/
Cc1ccccc1Nc1ncnc2[nH]ncc12,.,.,.,14.2,11.6
C=CCN1[C@@H](CC(C)C)COc2cccc(F)c2S1(=O)=O,/,.,.,/,/
CCOC(=O)Cn1cc(CN2C(C(=O)OC)CN(C3CC3)CCS2(=O)=O)nn1 (configuration not stated),/,.,.,/,/
CC(=O)Nc1cccc(C(=O)N/N=C/c2c[nH]c3ccccc23)c1,.,.,.,5.8,.
Cc1cccc2cc(/C=C3\N=C(c4ccccc4)OC3=O)c(N3CCOCC3)nc12,.,.,.,.,/
O=C(CSc1nnc(SCc2cccc3ccccc23)s1)Nc1ccccc1-c1ccccc1,/,.,.,/,/
SMILES,bovine MsrA act,NPR2 activator,NPR1 activator,MsrA inhibitor,MsrA conf
CN(C)/C=C1/NC(=S)NC1=O,.,.,.,5.5,6.7
CCOc1ccccc1Nc1cc2n(c(=O)n1)CCc1cc(OC)c(OC)cc1-2,.,.,.,6.9,.
Cc1cnc(N)c2c(=O)oc3ccccc3c12,.,.,.,.,/
C=C(C)CNC(=S)N/N=C/c1ccc(N2CCOCC2)cc1,.,.,.,6.1,5.1
COc1ccc(CNC(=O)c2ccc(=O)oc2)cc1OC,.,.,.,9.9,8.7
COc1ccc(N2C(=O)/C(=C/c3cccnc3)NC2=S)cc1,.,.,.,.,/
Cc1nnc(C)n1/N=C/c1ccc(-c2ccccc2Cl)o1,.,.,.,5.2,4.9
Cc1ccc(C(C)C)cc1OCC(=O)Nc1nnc(C2CC2)s1,.,.,.,.,/
CCOCCCNC(=O)/C(C#N)=C/c1ccc(C)o1,.,.,.,7.0,.
COC(=O)c1ccc(-c2sc3nc(N4CCOCC4)c4c(c3c2N)CCCC4)o1,/,.,.,.,/
O=C(N/C(=C/c1ccc(Br)cc1)c1nc2ccccc2[nH]1)c1ccco1,.,.,.,5.9,.
COc1cc(/C=N/Nc2cc(C)nc(N)n2)ccc1O,.,.,.,6.8,5.2
O=C(NNC1=NC2(CCCC2)Cc2ccccc21)c1ccncc1,.,.,.,4.7,.
S=c1[nH]nc(-c2ccccc2)n1/N=C/c1ccc(-c2ccccc2Cl)o1,.,.,.,.,/
Cc1ccc(/C=N/N=C2/NC(=O)CS2)o1,.,.,.,5.5,.
CCOC(=O)C1=Nc2ccccc2C1=[N+]=[N-],.,.,.,5.7,.
COC(=O)CSc1ncnc2c1sc1nc(N3CCOCC3)c3c(c12)CCCC3,.,.,.,.,/
Cc1ccc(NC(=S)C2=C(O)c3ccccc3N(C)S2(=O)=O)cc1,.,.,.,4.8,.

# Compound activity: PubChem, several laboratories
